PubChem BioAssay (EPA / NIEHS)
The source made the active and inactive calls. How the source made its calls: active means hit-call score of the fitted dose curve at least 0.9, where 1 is the maximum; inactive means score below 0.9.

What was measured:
Conditions in all cases: mRNA level, 48 h; actives raise or lower the signal
[1] = read-out: Paternally Expressed 10 (PEG10), PEG10 (gene 23089); assay: LTEA_HepaRG_PEG10: Life Technologies and Expression Analysis (LTEA) Assay for Paternally Expressed 10 (PEG10) using HepaRG (AID 2283520)
In short: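 Chemicals tested on HepaRG cells for 48 h, highest concentration 100 uM. PEG10 expression assessed by qRT-PCR relative to DMSO control.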

[2] = read-out: Nuclear factor NF-kappa-B p105 subunit (Homo sapiens) (UniProt P19838); assay: LTEA_HepaRG_NFKB1: Life Technologies and Expression Analysis (LTEA) Assay for Nuclear Factor Kappa B Subunit 1 (NFKB1) using HepaRG (AID 2283521);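 further: TaqMan qRT-PCR transcript normalised to ACTB GAPDH and POLR2A housekeeping genes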
In short: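 Human HepaRG cells receive eight half-log concentrations, highest 100 uM, for 48 h. NFKB1 expression is then quantified by qRT-PCR and analysed for up- or down-regulation relative to 0.5% DMSO vehicle.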

[3] = read-out: Protein phosphatase 2A (PPP2R4), PTPA (gene 5524); assay: LTEA_HepaRG_PPP2R4: Life Technologies and Expression Analysis (LTEA) Assay for Protein phosphatase 2A (PPP2R4) using HepaRG (AID 2283522)
In short: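 Gene-expression endpoint in HepaRG hepatic cells: 48 h treatment across eight half-log concentrations up to 100 uM in 0.5% DMSO. PPP2R4 mRNA by qRT-PCR, normalized to three endogenous control genes.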

[4] = read-out: Phosphatase and tensin (PTEN), PTEN (gene 5728); assay: LTEA_HepaRG_PTEN: Life Technologies and Expression Analysis (LTEA) Assay for Phosphatase and tensin (PTEN) using HepaRG (AID 2283523)
In short: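 Differentiated human HepaRG cells, plated 48 h then switched to serum-free induction medium, were exposed in duplicate for 48 h to eight half-log concentrations up to 100 uM in 0.5% DMSO. PTEN mRNA measured by TaqMan qRT-PCR, normalized to ACTB/GAPDH/POLR2A, bidirectional fit versus DMSO.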

[5] = read-out: solute carrier (SLC22A1), SLC22A1 (gene 6580); assay: LTEA_HepaRG_SLC22A1: Life Technologies and Expression Analysis (LTEA) Assay for solute carrier (SLC22A1) using HepaRG (AID 2283524)
In short: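 Human HepaRG cells were plated 48 h, switched to serum-free induction medium, then exposed in duplicate for 48 h to 8-point half-log series from 100 uM in 0.5% DMSO. SLC22A1 mRNA measured by qRT-PCR, normalized to ACTB/GAPDH/POLR2A, fitted bidirectionally versus DMSO.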

[6] = read-out: Pyruvate Dehydrogenase Kinase 4 (PDK4), PDK4 (gene 5166); assay: LTEA_HepaRG_PDK4: Life Technologies and Expression Analysis (LTEA) Assay for Pyruvate Dehydrogenase Kinase 4 (PDK4) using HepaRG (AID 2283525)
In short: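 Differentiated human HepaRG cells, pre-cultured 48 h, were exposed in duplicate for 48 h in serum-free induction medium to eight half-log concentrations up to 100 uM in 0.5% DMSO. PDK4 mRNA was quantified by qRT-PCR, normalized to ACTB, GAPDH and POLR2A, bidirectional fitting versus DMSO.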

[7] = read-out: NAD(P)H dehydrogenase [quinone] 1 (NQO1), NQO1 (gene 1728); assay: LTEA_HepaRG_NQO1: Life Technologies and Expression Analysis (LTEA) Assay for NAD(P)H dehydrogenase [quinone] 1 (NQO1) using HepaRG (AID 2283526)
In short: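 Human HepaRG hepatic cells received chemicals for 48 h in serum-free induction medium with 0.5% DMSO, up to 100 uM. Expression was assessed by TaqMan qRT-PCR against housekeeping controls and fitted bidirectionally against DMSO.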

[8] = read-out: Nuclear factor erythroid 2-related factor 2 (Homo sapiens) (UniProt Q16236); assay: LTEA_HepaRG_NFE2L2: Life Technologies and Expression Analysis (LTEA) Assay for Nuclear factor erythroid 2-related factor 2 (NFE2L2) Transcription Factor using HepaRG (AID 2283527);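 further: TaqMan qRT-PCR transcript level normalised to ACTB GAPDH and POLR2A housekeeping genes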
In short: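 Differentiated human HepaRG cells in serum-free induction medium were exposed for 48 h to eight concentrations (top 100 uM, half-log dilutions, 0.5% DMSO), in duplicate. NFE2L2 mRNA was quantified by TaqMan qRT-PCR, normalized to ACTB, GAPDH and POLR2A, with bidirectional fitting versus DMSO.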

[9] = read-out: succinate dehydrogenase complex iron sulfur subunit B (SDHB), SDHB (gene 6390); assay: LTEA_HepaRG_SDHB: Life Technologies and Expression Analysis (LTEA) Assay for succinate dehydrogenase complex iron sulfur subunit B (SDHB) using HepaRG (AID 2283528)
In short: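 A human HepaRG culture in serum-free induction medium received test chemicals for 48 h over an eight-point range capped at 100 uM. SDHB expression change was quantified by qRT-PCR.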

[10] = read-out: Signal transducer and activator of transcription 3 (Homo sapiens) (UniProt P40763); assay: LTEA_HepaRG_STAT3: Life Technologies and Expression Analysis (LTEA) Assay for Signal transducer and activator of transcription (STAT3) using HepaRG (AID 2283529)
In short: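 Differentiated human HepaRG cells in serum-free induction medium were exposed in duplicate for 48 h to eight half-log concentrations up to 100 uM in 0.5% DMSO. STAT3 mRNA was quantified by TaqMan qRT-PCR, normalized to ACTB, GAPDH and POLR2A, and fitted bidirectionally against DMSO.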

[11] = read-out: solute carrier (SLCO1B1), SLCO1B1 (gene 10599); assay: LTEA_HepaRG_SLCO1B1: Life Technologies and Expression Analysis (LTEA) Assay for solute carrier (SLCO1B1) using HepaRG (AID 2283530)
In short: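 HepaRG, serum-free induction medium, 48 h dosing, 8-pt half-log from 100 uM, 0.5% DMSO vehicle, duplicates. Readout: SLCO1B1 mRNA, qRT-PCR, ACTB/GAPDH/POLR2A normalization; up or down fit vs DMSO.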

[12] = read-out: sulfotransferase 2A1 (SULT2A1), SULT2A1 (gene 6822); assay: LTEA_HepaRG_SULT2A1: Life Technologies and Expression Analysis (LTEA) Assay for sulfotransferase 2A1 (SULT2A1) using HepaRG (AID 2283531)
In short: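 Transcript levels of SULT2A1, quantified by qRT-PCR and normalized to three housekeeping genes, serve as the readout. Human HepaRG cultures receive test chemicals for 48 h at up to 100 uM in half-log steps, with 0.5% DMSO vehicle.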

[13] = read-out: Transforming Growth Factor (TGFA), TGFA (gene 7039); assay: LTEA_HepaRG_TGFA: Life Technologies and Expression Analysis (LTEA) Assay for Transforming Growth Factor (TGFA) using HepaRG (AID 2283532)
In short: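 Differentiated human HepaRG cells, plated 48 h then switched to serum-free induction medium, were exposed in duplicate for 48 h to 8-point half-log series from 100 uM in 0.5% DMSO. TGFA mRNA measured by qRT-PCR, normalized to ACTB/GAPDH/POLR2A, bidirectional fit versus DMSO.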

[14] = read-out: Transforming Growth Factor (TGFB1), TGFB1 (gene 7040); assay: LTEA_HepaRG_TGFB1: Life Technologies and Expression Analysis (LTEA) Assay for Transforming Growth Factor (TGFB1) Transporter using HepaRG (AID 2283533)
In short: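 HepaRG, 48 h post-plating, switched to serum-free induction medium; chemicals 100 uM top, half-log, 8 pts, 0.5% DMSO, dup; 48 h exposure; RNA → Fluidigm TaqMan qRT-PCR; norm ACTB/GAPDH/POLR2A; bidirectional fit vs DMSO.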

[15] = read-out: TIMP1, TIMP1 (gene 7076); assay: LTEA_HepaRG_TIMP1: Life Technologies and Expression Analysis (LTEA) Assay for TIMP1 using HepaRG (AID 2283534);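 further: TaqMan qRT-PCR signal normalized to ACTB GAPDH and POLR2A housekeeping genes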
In short: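 Readout is TIMP1 mRNA level measured by qRT-PCR and normalized to three housekeeping genes. Human HepaRG cells were treated for 48 h in duplicate at eight concentrations up to 100 uM (0.5% DMSO); gain or loss fitted against DMSO.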

[16] = read-out: Tumor necrosis factor receptor 1 (TNFRSF1A), TNFRSF1A (gene 7132); assay: LTEA_HepaRG_TNFRSF1A: Life Technologies and Expression Analysis (LTEA) Assay for Tumor necrosis factor receptor 1 (TNFRSF1A) using HepaRG (AID 2283535)
In short: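 Read-out is TNFRSF1A transcript level by TaqMan qRT-PCR, normalized to three housekeeping genes, scored as gain or loss of signal versus 0.5% DMSO. Human HepaRG cells received test chemicals for 48 h at up to 100 uM (half-log series).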

[17] = read-out: Thyroid Hormone Responsive (THRSP), THRSP (gene 7069); assay: LTEA_HepaRG_THRSP: Life Technologies and Expression Analysis (LTEA) Assay for Thyroid Hormone Responsive (THRSP) using HepaRG (AID 2283536)
In short: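 Differentiated human HepaRG cells were exposed in duplicate for 48 h in serum-free induction medium to eight concentrations (top 100 uM, half-log steps, 0.5% DMSO). Expression was quantified by TaqMan qRT-PCR, normalized to ACTB, GAPDH and POLR2A, with bidirectional fitting against DMSO.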

[18] = read-out: Cellular tumor antigen p53 (Homo sapiens) (UniProt P04637); assay: LTEA_HepaRG_TP53: Life Technologies and Expression Analysis (LTEA) Assay for Tumor Protein P53 (TP53) using HepaRG (AID 2283537)
In short: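 Gain or loss of TP53 mRNA signal is scored relative to 0.5% DMSO after 48 h chemical treatment of HepaRG liver cells, tested in duplicate at eight half-log concentrations up to 100 uM.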

[19] = read-out: UDP glucuronosyltransferase (UGT1A1), UGT1A1 (gene 54658); assay: LTEA_HepaRG_UGT1A1: Life Technologies and Expression Analysis (LTEA) Assay for UDP glucuronosyltransferase (UGT1A1) using HepaRG (AID 2283538)
In short: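 Human liver HepaRG cultures receive test chemical for 48 h, up to 100 uM in 0.5% DMSO, with phenobarbital induction controls. UGT1A1 mRNA is measured by qRT-PCR and normalized to ACTB, GAPDH and POLR2A.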

[20] = read-out: UDP glucuronosyltransferase (UGT1A6), UGT1A6 (gene 54578); assay: LTEA_HepaRG_UGT1A6: Life Technologies and Expression Analysis (LTEA) Assay for UDP glucuronosyltransferase (UGT1A6) using HepaRG (AID 2283539)
In short: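 HepaRG, 48 h post-plating switch to serum-free induction medium; chemical 48 h, 100 uM top, half-log x8, duplicate, 0.5% DMSO. Phenobarbital 1mM induction control. UGT1A6 mRNA by TaqMan qRT-PCR; gain/loss fit vs DMSO.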

Chain of Nuclear factor NF-kappa-B p105 subunit (Homo sapiens) (P19838 whole entry, looked up): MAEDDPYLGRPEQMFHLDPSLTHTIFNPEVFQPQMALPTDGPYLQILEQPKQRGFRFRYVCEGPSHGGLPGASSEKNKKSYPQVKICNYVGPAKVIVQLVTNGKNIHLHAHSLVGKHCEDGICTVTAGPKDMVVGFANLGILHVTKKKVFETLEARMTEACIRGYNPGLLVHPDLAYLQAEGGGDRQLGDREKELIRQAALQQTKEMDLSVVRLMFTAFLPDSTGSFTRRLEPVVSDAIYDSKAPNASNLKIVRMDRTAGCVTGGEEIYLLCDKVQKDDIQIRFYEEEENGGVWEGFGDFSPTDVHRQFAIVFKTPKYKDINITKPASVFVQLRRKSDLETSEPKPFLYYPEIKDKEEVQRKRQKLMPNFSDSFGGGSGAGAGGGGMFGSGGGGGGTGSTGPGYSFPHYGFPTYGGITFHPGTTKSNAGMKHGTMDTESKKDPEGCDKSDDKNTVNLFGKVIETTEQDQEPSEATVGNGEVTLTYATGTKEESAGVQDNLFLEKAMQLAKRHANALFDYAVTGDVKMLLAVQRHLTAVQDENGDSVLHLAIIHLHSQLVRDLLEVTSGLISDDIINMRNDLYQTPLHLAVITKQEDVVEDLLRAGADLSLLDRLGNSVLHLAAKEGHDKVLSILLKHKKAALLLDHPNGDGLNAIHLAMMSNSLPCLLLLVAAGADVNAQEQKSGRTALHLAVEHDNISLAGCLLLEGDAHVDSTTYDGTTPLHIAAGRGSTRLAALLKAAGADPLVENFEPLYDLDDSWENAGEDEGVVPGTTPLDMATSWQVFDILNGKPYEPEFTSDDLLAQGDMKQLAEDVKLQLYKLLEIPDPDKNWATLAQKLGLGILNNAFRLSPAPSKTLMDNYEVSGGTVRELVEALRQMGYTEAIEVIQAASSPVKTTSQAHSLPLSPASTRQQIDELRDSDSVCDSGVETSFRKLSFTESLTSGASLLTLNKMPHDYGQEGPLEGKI
Chain of Nuclear factor erythroid 2-related factor 2 (Homo sapiens) (Q16236 whole entry, looked up): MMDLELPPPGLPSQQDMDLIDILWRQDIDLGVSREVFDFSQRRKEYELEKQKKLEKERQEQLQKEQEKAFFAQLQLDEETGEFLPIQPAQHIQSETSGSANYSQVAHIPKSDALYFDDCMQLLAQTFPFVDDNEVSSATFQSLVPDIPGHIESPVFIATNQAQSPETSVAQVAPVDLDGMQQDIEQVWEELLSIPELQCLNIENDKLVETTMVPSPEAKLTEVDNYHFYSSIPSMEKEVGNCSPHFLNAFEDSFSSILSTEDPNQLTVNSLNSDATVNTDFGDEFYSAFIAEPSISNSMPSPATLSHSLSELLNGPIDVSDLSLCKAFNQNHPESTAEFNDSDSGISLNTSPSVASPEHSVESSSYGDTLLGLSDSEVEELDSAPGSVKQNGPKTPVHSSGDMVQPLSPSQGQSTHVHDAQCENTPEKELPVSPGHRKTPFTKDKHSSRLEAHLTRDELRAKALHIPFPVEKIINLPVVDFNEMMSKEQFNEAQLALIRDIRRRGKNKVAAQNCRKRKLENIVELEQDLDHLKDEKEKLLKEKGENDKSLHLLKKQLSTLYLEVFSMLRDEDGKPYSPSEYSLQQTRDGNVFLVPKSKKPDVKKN
Chain of Signal transducer and activator of transcription 3 (Homo sapiens) (P40763 whole entry, looked up): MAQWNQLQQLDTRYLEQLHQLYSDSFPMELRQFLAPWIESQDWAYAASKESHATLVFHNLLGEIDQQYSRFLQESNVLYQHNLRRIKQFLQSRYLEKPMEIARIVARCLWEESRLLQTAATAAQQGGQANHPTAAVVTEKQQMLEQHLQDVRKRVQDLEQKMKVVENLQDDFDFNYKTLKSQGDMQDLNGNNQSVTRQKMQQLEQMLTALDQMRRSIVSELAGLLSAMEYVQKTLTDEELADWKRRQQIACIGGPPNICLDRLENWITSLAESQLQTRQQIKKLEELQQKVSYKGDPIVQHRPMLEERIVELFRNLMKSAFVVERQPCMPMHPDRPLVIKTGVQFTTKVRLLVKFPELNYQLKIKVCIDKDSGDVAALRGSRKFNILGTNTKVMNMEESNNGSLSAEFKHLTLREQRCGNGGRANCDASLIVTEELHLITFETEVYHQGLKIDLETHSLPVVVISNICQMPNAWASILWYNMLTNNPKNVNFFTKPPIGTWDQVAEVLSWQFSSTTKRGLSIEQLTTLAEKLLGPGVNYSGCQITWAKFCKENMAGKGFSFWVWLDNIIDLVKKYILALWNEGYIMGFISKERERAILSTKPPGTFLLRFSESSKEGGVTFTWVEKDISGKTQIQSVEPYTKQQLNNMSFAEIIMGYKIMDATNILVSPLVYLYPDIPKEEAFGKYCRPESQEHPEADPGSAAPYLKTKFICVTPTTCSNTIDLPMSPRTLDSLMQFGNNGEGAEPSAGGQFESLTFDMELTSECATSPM
Chain of Cellular tumor antigen p53 (Homo sapiens) (P04637 whole entry, looked up): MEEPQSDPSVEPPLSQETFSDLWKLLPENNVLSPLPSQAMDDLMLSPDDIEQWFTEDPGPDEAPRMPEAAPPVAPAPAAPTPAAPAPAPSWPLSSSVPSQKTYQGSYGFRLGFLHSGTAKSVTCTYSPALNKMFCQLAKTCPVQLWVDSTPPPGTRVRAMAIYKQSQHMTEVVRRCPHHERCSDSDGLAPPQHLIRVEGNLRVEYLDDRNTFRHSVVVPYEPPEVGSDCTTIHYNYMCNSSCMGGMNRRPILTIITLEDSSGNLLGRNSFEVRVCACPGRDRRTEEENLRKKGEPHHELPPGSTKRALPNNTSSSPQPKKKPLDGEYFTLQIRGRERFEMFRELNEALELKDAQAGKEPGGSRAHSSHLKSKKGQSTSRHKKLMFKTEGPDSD

SMILES: O=C(O)c1ccc([N+](=O)[O-])cc1
- outcome [1]: inactive
- outcome [2]: inactive
- outcome [3]: inactive
- outcome [4]: inactive
- outcome [5]: inactive
- outcome [6]: inactive
- outcome [7]: inactive
- outcome [8]: inactive
- outcome [9]: inactive
- outcome [10]: inactive
- outcome [11]: inactive
- outcome [12]: inactive
- outcome [13]: inactive
- outcome [14]: inactive
- outcome [15]: inactive
- AC50 [16]: 646 nM (active)
- outcome [17]: inactive
- outcome [18]: inactive
- outcome [19]: inactive
- outcome [20]: inactive
